Assay results as given in PubChem BioAssay.
Calls of active or inactive are those of the source. Unless noted, how the calls were made is not given here.

Legend:
[1] = test system: Wnt5a (protein binding on small-molecule microarray); assay: small molecules binding Wnt5a protein – biophysical, small-molecule microarray, 635/667 nm fluorescence, primary screen (AID 1142); conditions: 635 nm fluorescence, higher = more signal;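 further: fluorescence read at 667 nm with signal to noise per printed feature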
[2] = ATP-based viability of Huh7 replicon cells – cell-based, CellTiter-Glo luminescence, basal, 48 h, cytotoxicity control for HCV replication inhibitor project, primary screen (AID 1143); conditions: higher = more signal, called active from +8 up or from −8 down;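 further: Huh7 hepatoma cells carrying a hepatitis C replication reporter with no stimulus; test concentration not given here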
[3] = Pseudomonas biofilm growth suppression – PAO1 strain, BacTiter-Glo luminescence, LB-PBS, primary screen (AID 1144); conditions: P. aeruginosa PAO1 biofilm, 12 h, higher = more signal
[4] = basal CRE-LacZ reporter activity in PC12 – cell-based, unstimulated, primary screen (AID 1145); conditions: no forskolin, luminescence, 4.5 h, higher = more signal, called active from +8 up or from −8 down
[5] = forskolin-driven CRE-LacZ activity in PC12 – cell-based, CRE-LacZ reporter, forskolin-stimulated, primary screen (AID 1146); conditions: luminescence, 4.5 h, higher = more signal, called active from +8 up or from −8 down;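 further: PC12 cells with 6xCRE LacZ reporter stimulated by forskolin 10 µM; beta-galactosidase reporter signal reflecting CREB driven transcription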
[6] = target: Streptavidin (Streptomyces avidinii) (UniProt P22629); assay: compounds binding control protein streptavidin – biophysical, small-molecule microarray, 635/667 nm fluorescence, artefact control for SMM compound annotation, primary screen (AID 1147); conditions: higher = more signal;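 further: signal reflects streptavidin binding to arrayed compounds as a control protein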
Streptavidin (Streptomyces avidinii), sequence (P22629 whole entry, looked up): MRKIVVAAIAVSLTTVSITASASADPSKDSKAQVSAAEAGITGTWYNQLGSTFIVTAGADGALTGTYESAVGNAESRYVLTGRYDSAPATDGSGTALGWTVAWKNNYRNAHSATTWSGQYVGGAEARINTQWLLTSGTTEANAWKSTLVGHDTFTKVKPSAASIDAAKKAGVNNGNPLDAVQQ

[7] = probe aInhba binding on compound microarray – biochemical, small-molecule microarray, 635/667 nm fluorescence, primary screen (AID 1148); conditions: higher = more signal;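 further: score merges 667nm spot fluorescence with signal-to-noise for antibody binding to printed compounds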
Torsin-1A (Homo sapiens) [8] = target: Torsin-1A (Homo sapiens) (UniProt O14656); assay: TOR1A wild-type binding on microarray – cell lysate, small-molecule microarray, lysate, 635/667 nm, primary screen (AID 1149); conditions: COS7 hTOR1A-WT lysate, 635 nm fluorescence, higher = more signal
Torsin-1A (Homo sapiens), sequence (O14656 whole entry, looked up): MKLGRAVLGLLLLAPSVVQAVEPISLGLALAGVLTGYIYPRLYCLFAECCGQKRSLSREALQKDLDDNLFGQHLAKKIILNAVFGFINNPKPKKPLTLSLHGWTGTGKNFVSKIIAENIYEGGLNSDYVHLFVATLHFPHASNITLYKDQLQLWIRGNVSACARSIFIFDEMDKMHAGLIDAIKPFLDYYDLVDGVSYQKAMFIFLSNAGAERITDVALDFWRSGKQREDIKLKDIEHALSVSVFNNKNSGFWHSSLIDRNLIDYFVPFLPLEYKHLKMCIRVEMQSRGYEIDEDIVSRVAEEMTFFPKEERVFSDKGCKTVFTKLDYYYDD

Torsin-1A (Homo sapiens) [9] = target: Torsin-1A (Homo sapiens) (UniProt O14656); assay: torsin A mutant lysate binding on microarrays – cell lysate, small-molecule microarray, COS7 lysate, 635/667 nm fluorescence, primary screen (AID 1150); conditions: COS7 hTOR1A mutant lysate, 635 nm fluorescence, higher = more signal;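 further: score pools 667 nm emission and signal to noise measuring lysate protein binding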
[10] = test system: Sonic hedgehog protein (Shh); assay: Sonic hedgehog microarray binding compounds – biochemical, small-molecule microarray, 635/667 nm fluorescence, primary screen (AID 1151); conditions: 635 nm fluorescence, higher = more signal;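 further: Shh protein binding to compounds spotted on small-molecule microarray slides; score combines spot fluorescence intensity with signal-to-noise across triplicate slides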

Row | SMILES | composite z-score [1] | z-score [2] | z-score [3] | z-score [4] | z-score [5] | composite z-score [6] | composite z-score [7] | composite z-score (Torsin-1A (Homo sapiens) [8]) | composite z-score (Torsin-1A (Homo sapiens) [9]) | composite z-score [10]
1 | COC(=O)[C@H](C)NC(=O)CCC1CC(OC(=O)NCCc2ccc(F)cc2)CC2(CCCC(COC(=O)NCCC(C)C)O2)O1 (stereo not given in full) | 0.255 | -0.872 (inactive) | -1.41 (inactive) | 0.109 (inactive) | 0.283 (inactive) | 0.0943 | 0.0047 | -0.184 | -0.0067 | 1.22
2 | CCOC(=O)[C@H](CC(C)C)NC(=O)CCC1CC(OC(=O)NCc2ccc3c(c2)OCO3)CC2(CCCC(COC(=O)NCC(c3ccccc3)c3ccccc3)O2)O1 (stereo not given in full) | 0.222 | -0.356 (inactive) | -0.187 (inactive) | 0.111 (inactive) | 1.67 (inactive) | -0.201 | -0.0405 | 0.0929 | 0.351 | 1.77
3 | CC(C)=CCCC(C)=CCON=C1C[C@@H](O)[C@@H](O)[C@@H]2[C@@H]3C(=O)N(Cc4ccccc4)C(=O)[C@@H]3CC[C@H]12 | -0.0617 | -3.4 (inactive) | -0.302 (inactive) | -0.293 (inactive) | -0.96 (inactive) | 0.0609 | -0.0736 | 0.23 | 0.0793 | 0.993
4 | CCOC(=O)[C@H](CC(C)C)NC(=O)CCC1CC(OC(=O)NCc2cccc3ccccc23)CC2(CCCC(COC(=O)NCCOc3ccccc3)O2)O1 (stereo not given in full) | 0.746 | -0.248 (inactive) | -0.477 (inactive) | -0.526 (inactive) | -0.519 (inactive) | 0.628 | 0.0248 | 0.236 | 0.117 | 0.805
5 | CO[C@@H]1COC(=O)[C@@H](C)NC(=O)CC=C[C@@H](C)[C@H](NS(=O)(=O)c2ccc(C)cc2)COC(=O)[C@H](C)NC(=O)CC=C[C@H]1C | -0.0222 | 0.806 (inactive) | 0.829 (inactive) | 0.881 (inactive) | -0.314 (inactive) | -0.967 | -0.218 | 1.31 | 0.584 | 1.33
6 | Cc1cc2c(nc1C)CCCCN2CC(C)ON=C1[C@H]2CCn3c(=O)n(-c4ccccc4)c(=O)n3[C@H]2[C@H](O)[C@@H]2O[C@H]12 (stereo not given in full) | 0.384 | -0.299 (inactive) | 0.888 (inactive) | -1.21 (inactive) | -0.379 (inactive) | -0.251 | -0.125 | -0.0459 | -0.136 | 0.829
7 | CO[C@H]1COC(=O)[C@@H](C)COC(=O)[C@H](COCc2ccccc2)NC(=O)CC=C[C@H]1C | -0.171 | 0.27 (inactive) | -1.04 (inactive) | -0.567 (inactive) | -0.985 (inactive) | -0.807 | -0.203 | 0.436 | 0.491 | 1.88
8 | CCO[C@H](c1cc(OC)cc([N+](=O)[O-])c1OC)[C@H](C)C=CCC(=O)OC | -0.151 | 0.0843 (inactive) | -0.0286 (inactive) | -0.0684 (inactive) | -0.893 (inactive) | 0.0571 | -0.183 | 0.636 | 0.192 | 1.7
9 | CCOC(=O)[C@H](Cc1ccccc1)NC(=O)CCC1CC(OC(=O)NCCc2ccc(F)cc2)CC2(CCCC(COC(=O)NCCOC)O2)O1 (stereo not given in full) | 1.58 | -0.326 (inactive) | -0.852 (inactive) | 0.473 (inactive) | -0.728 (inactive) | 1.19 | 0.122 | 0.998 | 0.753 | 0.784
10 | CCOC(=O)CCN1C(=O)[C@H]2[C@H]3[C@H](O)[C@H](O)CC(=NNC(=O)OCc4ccccc4)[C@@H]3CC[C@H]2C1=O | 0.109 | 0.13 (inactive) | -0.143 (inactive) | 0.161 (inactive) | -0.244 (inactive) | 0.551 | -0.218 | 0.701 | 0.672 | 1.26
11 | CCCNC(=O)OC[C@H]1O[C@H](CCON=C(C)CCC(=O)OC[C@H]2O[C@H](c3ccccc3)C=C[C@@H]2Oc2ccc(OC)cc2)C=C[C@@H]1Oc1ccc(OC)cc1 | -0.109 | -1.13 (inactive) | -0.665 (inactive) | -0.478 (inactive) | 0.913 (inactive) | 0.728 | -0.125 | -0.694 | -0.243 | -0.137
12 | COC(=O)[C@H](C)NC(=O)CCC1CC(OC(=O)NCCc2ccc(F)cc2)CC2(CCCC(COC(=O)NCc3cccc(C(F)(F)F)c3)O2)O1 (stereo not given in full) | 0.116 | -0.382 (inactive) | 0.198 (inactive) | 0.0178 (inactive) | 0.144 (inactive) | 0.213 | -0.242 | 0.818 | 0.0548 | 1.09
13 | O=C1C[C@@H](O)[C@@H](O)[C@@H]2[C@@H]3C(=O)N(Cc4ccc5c(c4)OCO5)C(=O)[C@@H]3CC[C@H]12 | -0.005 | -0.104 (inactive) | -0.396 (inactive) | 0.516 (inactive) | 0.244 (inactive) | 0.139 | -0.152 | 0.0825 | 0.339 | 0.256
14 | CCOC(=O)NN=C1C[C@@H](O)[C@@H](O)[C@@H]2[C@@H]3C(=O)N(c4cccc(Oc5ccccc5)c4)C(=O)[C@@H]3CC[C@H]12 | 0.0643 | -1.16 (inactive) | -0.215 (inactive) | 0.523 (inactive) | 0.583 (inactive) | 0.948 | -0.129 | 0.933 | 0.0519 | 0.206
